# Results as given in ChEMBL document CHEMBL3988442, “University of Dundee, Small-Polar-MMV Screening Library” (2021).
# About 13,000 (27%) of roughly 48,000 compounds showed an effect of 50% or more. Some of the results follow.
# System: Wolbachia pipientis
# Test: Anti-Wolbachia Cell-Based Screen
# Format: functional
# Parameters: scale not given: in the data most compounds retested in dose-response had high values
# Conditions: 5 µM
row,SMILES,Percent Effect
1,Cc1ccc(CN2CCC3(CC2)CCN(Cc2ccoc2)CC3)cc1.O=C(O)C(F)(F)F.O=C(O)C(F)(F)F,17.41%
2,CN1C[C@@H]2CN(C(=O)C3CCOC3)C[C@@H]2C1=O (stereo not given in full),0.8988%
3,Cn1cc(C(=O)N2CCCC(n3cccn3)C2)c2ccccc21 (stereo not given),-10.45%
4,CS(=O)(=O)N1CCN2C(=O)N(C3CCCCC3)C[C@H]2C1,-8.389%
5,N#Cc1ccc(OCCNc2cccc(C(=O)N3CCOCC3)c2)cc1,-3.52%
6,O=C(NS(=O)(=O)c1cc(Cl)sc1Cl)c1cccc2c1OCCO2,-19.53%
7,CCc1[nH]ncc1C(=O)N1CCCC(n2cccn2)C1 (stereo not given),-0.4405%
8,O=C(CN1C(=O)CCNC1=O)N1CCOC(c2ccc(F)cc2)C1 (stereo not given),13.31%
9,OC1(CN2CCCC2)COCCN(c2cc(C(F)(F)F)ccn2)C1 (stereo not given),99.83%
10,CC(CCc1ccco1)NC(=O)Nc1cc(C(F)(F)F)c[nH]c1=O (stereo not given),-5.295%
11,CCN1CCC(CC(=O)N2CCc3sc(C(=O)N(C)C)cc3C2)CC1,-40.78%
12,COCCN(C)C[C@@H]1CN(C(=O)c2cccc(Cl)c2)C[C@@H]1CO,153.3%
13,Cc1nc(CN2CCCC2c2[nH]ncc2C(=O)N(C)C)cs1 (stereo not given),135.6%
14,Cc1noc(C)c1CN1Cc2cn(C)nc2C(COCC2CC2)C1.O=C(O)C(F)(F)F.O=C(O)C(F)(F)F (stereo not given),0.03565%
15,Cc1ccc(C)c(CC(=O)Nc2cnccc2SCCCO)c1,3.451%
16,CSCCC(NC(N)=O)C(=O)Nc1ccc(-n2cccn2)nc1 (stereo not given),-4.081%
17,CCc1nnc2n1CCN(C(=O)C(OC)c1ccccc1)C2 (stereo not given),-1.714%
18,CC(Oc1ccccc1C(F)(F)F)C(=O)NCCNC(=O)C1CC1 (stereo not given),-69.67%
19,CN1CCc2[nH]nc(C(=O)N3CCC4(CN(C)C(=O)O4)C3)c2C1 (stereo not given),3.232%
20,CN1CCN(Cc2ccc(Cl)cc2)CC1C(=O)O (stereo not given),102.4%
21,Cc1cccc(CN2CCC3(CC2)NC(=O)CC3c2ccccc2)n1.O=C(O)C(F)(F)F (stereo not given),109.2%
22,CNc1cccc(CC2COCCN(C(=O)c3cccnc3)C2)n1 (stereo not given),118.9%

row,SMILES,Percent Effect
1,Cc1cnn(CCC(=O)NS(=O)(=O)N2CCCc3ccccc32)c1,4.859%
2,Cc1cc(C)n(Cc2cc(C(=O)N3CCCC3c3nccs3)n[nH]2)n1 (stereo not given),147.1%
3,O=C1CCC2(CCOC2)CN1CCCOc1cccnc1 (stereo not given),36.56%
4,CC(=O)N1CCC(N2C[C@@H](F)[C@@H](OCc3nc4ncccc4[nH]3)C2)CC1,-11.9%
5,CN(Cc1nc(-c2ccccc2)c[nH]1)C(=O)NCC(=O)NC(C)(C)C,-12.98%
6,COc1cc(F)c(S(=O)(=O)N2c3ncccc3NC(=O)C2C)cc1OC (stereo not given),-16.51%
7,Cc1cccc(CN2CC3(CCN(C4CCOC4)CC3)OCC2=O)n1.O=C(O)C(F)(F)F.O=C(O)C(F)(F)F (stereo not given),100.8%
8,Cn1cc(CN2CC3(CCN(Cc4ccsc4)C3)C2)cn1,-4.449%
9,O=C(O)c1ccc(N2CCC(Cc3ccccc3)CC2)nn1,3.318%
10,CSC(C)C(=O)N1CCCN(c2ncccc2C#N)CC1 (stereo not given),94.48%
11,CN(C)C(=O)c1cccnc1N1CCOC(c2ccc(Cl)cc2)C1 (stereo not given),7.498%
12,COCc1nc(C(=O)N2CCN(c3nccc(OC)n3)CC2)cs1,-10.67%
13,COc1ncc(C(=O)NCc2ccc(Br)cc2)cn1,4.726%
14,CCCC(NC(=O)c1ccccn1)c1nnc2ccccn12 (stereo not given),4.889%
15,CCn1c(C(=O)N2CCCN(CC(N)=O)CC2)cc2ccccc21,113.2%
16,Fc1ccc(OCC2CCCO2)c(NCc2noc(C3CC3)n2)c1 (stereo not given),2.456%
17,COC(=O)c1cccc2nc([C@H]3CCN(Cc4ccccc4F)C3)oc12,4.5%
18,CCN(CC)C(=O)[C@@H]1C[C@@H](NC(=O)c2ccn(C(C)(C)C)c2)CN1C,-2.553%
19,Cn1cnc2c1CCN(Cc1csc(-c3ccsc3)n1)C2,1.661%
20,Cc1nnc(CNC(C)c2cc(C)c(F)c(C)c2)s1 (stereo not given),61.57%
21,O=C(C1CCOC1)N1C[C@H]2CN(Cc3ccncc3)C(=O)[C@H]2C1.O=C(O)C(F)(F)F (stereo not given in full),94.79%
22,COc1cccc(OC2CN(C(=O)c3ccnc(OC)c3)C2)c1,6.103%

row,SMILES,Percent Effect
1,CS(=O)(=O)N1CCC[C@]2(C[C@@H](Oc3ncccc3F)CO2)C1.O=C(O)C(F)(F)F,-13.76%
2,CCn1ccnc1CNCC1CCCN1c1cccnn1 (stereo not given),-7.119%
3,Cc1c(NC(=O)NC2CCCC2)cccc1C(=O)N1CCSCC1,1.099%
4,COCc1noc(CCNC(=O)c2ccc(C3CCCO3)s2)n1 (stereo not given),-0.9385%
5,O=C(CC1CCN(c2cccnn2)CC1)NCCO,94.51%
6,CC(C)(C)c1nnc(CN2CCCC2c2noc(C3CC3)n2)o1 (stereo not given),9.354%
7,CC(C)CN1CCCn2nc(CNC(=O)CCN)cc2C1,-4.677%
8,COCCN(Cc1nc2c(cnn2C)c(=O)[nH]1)Cc1ccco1,0.2947%
9,CO[C@@H]1CCN(S(=O)(=O)c2cn(C)cn2)[C@H]1Cc1ccccc1,-1.543%
10,COc1ccc(CCN2CCCC2Cn2nc(C)nc2C)cc1 (stereo not given),-8.655%
11,COc1ccc(CN2C[C@@H](OCc3csc(C)n3)[C@H]3COC[C@H]32)cc1.O=C(O)C(F)(F)F,-4.618%
12,Cc1ccc(C(=O)Nc2cn[nH]c2)cn1,2.995%
13,CN1CCN(Cc2cn3c(n2)CN(C(=O)N2CCOCC2)CC3)CC1.O=C(O)C(F)(F)F.O=C(O)C(F)(F)F,-14.48%
14,O=C(O)c1ccc(Cc2cccc(F)c2)nc1,176.5%
15,CCn1ccnc1CN1CCN(CC(O)c2ccccc2)CC1 (stereo not given),-0.4709%
16,COCCN1CCCCC12CC(=O)N(c1ccccc1OC)C2.O=C(O)C(F)(F)F (stereo not given),105%
17,Cc1nn(C)c(N2CCOCC2)c1CNCc1ccc(CO)c(F)c1,138%
18,NC(=O)C1CCN(S(=O)(=O)c2cnn(-c3ccccc3)c2)CC1,-7.83%
19,Cc1cnc(-c2nc(C3CCN(Cc4ccccc4C)CC3)no2)cn1,126.9%
20,O=C(O)C(F)(F)F.O=C([C@H]1CCCO1)N1CCCC2(COCCN(c3ccccc3)C2)C1 (stereo not given in full),121.5%
21,CCn1nc2c(cc1=O)CN(CCOc1cccc(C#N)c1)CC2,-9.961%
